Screening results: PubChem BioAssay, National Center for Advancing Translational Sciences (NCATS)
uPA surface inh = qHTS for Inhibitors of Cell Surface uPA Generation; Potency, µM (titrated, usually from 38.3 µM), inactives show at the top dose activity change, negative = inhibition, usual class: inhibitors; hit rate 0.31% among 330,000; cell surface uPA generation assay, qHTS; active = well fitted inhibition curve with a large enough effect; inconclusive = small, poorly fitted or top-dose-only effect; inactive = no such curve, though single readings can be large or run the other way; tested in mouse RAW 264.7 cells; note: potency is the fitted concentration of half-maximal effect; % is set by controls: 0 for no effect and ±100 for the full control effect; nearly all actives have a fitted effect of over 55% in size
Vif-APOBEC3F blk = qHTS for Inhibitors of Vif-A3F Interactions: qHTS; HeLa A3F-eYFP + Vif (tagged APOBEC3F with the HIV-1 protein that degrades it), YFP fluorescence increase; Potency, µM (titrated, usually from 46.1 µM), for the others: top-dose activity, negative = active; hit rate 0.2% among 390,000; AID 602313, 2012; note: potency is the fitted concentration of half-maximal effect; % of control where 0% means no effect; nearly all actives have a fitted effect of over 65% in size
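Fluorescence increase (Ex 488/Em 500-530) after overnight compound treatment at 37 deg C flags inhibition of Vif-driven A3F-eYFP loss in stable HeLa A3F-eYFP/Vif cells seeded overnight beforehand.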
BCR signal inh = qHTS Assay to Find Inhibitors of Chronic Active B-Cell Receptor Signaling; hit rate 0.05% among 340,000; AID 493014, 2011; Potency, µM (top dose mostly 46.1 µM), inactives show top-dose activity change, negative = inhibition, usual class: inhibitors; ABC-DLBCL IkBa-CBG/CBR reporter, luminescence ratio, 4 h; active = well fitted inhibition curve with a large enough effect in the signal ratio, with a control signal flat, not every such curve was filed as active; inconclusive = small, poorly fitted or top-dose-only effect, or effect the other way, or a change in a side signal; the % refers to the signal ratio;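 note: potency is the fitted concentration of half-maximal effect; plate controls were basal doxycycline-induced cells for no effect and cells given 10 µM MG132 for full effect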
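Doxycycline induced both beetle luciferases in TMD8 lymphoma cells; IKK-driven degradation limits the IkappaBalpha-fused green signal, while red luminescence normalises for cell number and nonspecific effects. Compounds tested up to 46 uM, 4 hrs.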
Vif-APOBEC3G blk = qHTS for Inhibitors of Vif-A3G Interactions: qHTS; HeLa A3G-eYFP + Vif (tagged APOBEC3G with the HIV-1 protein that degrades it), YFP fluorescence, overnight; Potency, µM (titrated, usually from 46.1 µM), inactives show at the top dose activity, negative = active, usual class: inhibitors; hit rate 0.076% among 410,000; note: potency is the fitted concentration of half-maximal effect; % is set by controls: 0 for no effect and ±100 for the full control effect; nearly all actives have a fitted effect of over 60% in size
Target sequence (Q9HC16 whole entry, looked up): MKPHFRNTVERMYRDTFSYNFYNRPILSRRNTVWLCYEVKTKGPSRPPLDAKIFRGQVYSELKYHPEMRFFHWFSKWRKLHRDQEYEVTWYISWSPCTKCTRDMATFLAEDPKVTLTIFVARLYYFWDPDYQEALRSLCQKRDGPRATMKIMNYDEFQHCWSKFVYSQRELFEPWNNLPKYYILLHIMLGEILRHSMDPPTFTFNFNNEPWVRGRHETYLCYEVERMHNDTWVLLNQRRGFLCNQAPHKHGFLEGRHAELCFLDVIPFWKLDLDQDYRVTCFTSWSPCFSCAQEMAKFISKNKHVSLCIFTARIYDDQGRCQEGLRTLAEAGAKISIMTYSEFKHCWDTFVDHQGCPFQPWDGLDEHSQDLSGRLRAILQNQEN
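HeLa cells stably expressing Vif and C-terminally eYFP-tagged A3G, seeded overnight at 37 deg C, then exposed to compound by pintool overnight at 37 deg C. Rise in yellow fluorescence (Ex 488/Em 500-530, Acumen) marks blocked Vif-driven A3G degradation.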
MBNL1-CUG inh = qHTS Assay for Inhibitors of MBNL1-poly(CUG) RNA binding. TR-FRET MBNL1-His/biotin-(CUG)12 binding, 665/545 ratio. AID 2675, 2010. Muscleblind-like protein 1 (Homo sapiens), Q9NR56. hit rate 0.036% among 280,000. Potency, µM (titrated, usually from 57.5 µM), inactives show at the top dose activity change, negative = inhibition, usual class: inhibitors; active = well fitted inhibition curve with a large enough effect in the signal ratio, with a control signal flat, not every such curve was filed as active; inconclusive = small, poorly fitted or top-dose-only effect, or effect the other way, or a change in a side signal; inactive = no such curve, though single readings can be large or run the other way; the % refers to the signal ratio; note: potency is the fitted concentration of half-maximal effect; % is set by controls: 0 for no effect and ±100 for the full control effect
Target sequence (Q9NR56 whole entry, looked up): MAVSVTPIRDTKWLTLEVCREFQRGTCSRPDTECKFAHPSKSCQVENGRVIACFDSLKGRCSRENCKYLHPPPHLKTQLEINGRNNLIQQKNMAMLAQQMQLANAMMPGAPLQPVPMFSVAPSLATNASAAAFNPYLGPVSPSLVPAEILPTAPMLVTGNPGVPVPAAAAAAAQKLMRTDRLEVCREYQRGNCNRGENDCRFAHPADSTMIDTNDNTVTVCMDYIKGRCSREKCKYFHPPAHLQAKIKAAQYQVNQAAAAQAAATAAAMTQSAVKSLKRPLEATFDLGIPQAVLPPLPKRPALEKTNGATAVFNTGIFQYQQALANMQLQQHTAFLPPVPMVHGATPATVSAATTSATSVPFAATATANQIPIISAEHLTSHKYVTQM
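Inhibition of protein-RNA binding appears as loss of TR-FRET between terbium anti-His antibody on MBNL1-His and streptavidin-XL665 on biotin-(CUG)12. Activity is normalized to buffer-only and uninhibited-complex controls.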
TCR act = Activators of T cell receptors: qHTS campaign; primary human leukocytes, anti-CD3, IL-2 HTRF, 48 h; AID 504894, 2011; Potency, µM (top dose mostly 9.22 µM), without a hit: top-dose activation of IL-2 secretion, actives largely listed as activators; 330,000 tested, under 10 active; note: % of control where 0% means no effect
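48 hr co-incubation of compounds, a-CD3 beads and primary human leukocytes; IL-2 quantified homogeneously by HTRF with anti-IL-2 K and d2 conjugates.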
Active calls of the source: *; ? = inconclusive; . = not tested or not shown; [ ] = remark or other dose. A selection: hits, their analogues and other compounds. The true share with any hit is near 0.54%. Unless noted, calls come from the whole dose curve; as a rule, active = well fitted curve in the direction sought with a large enough effect; inconclusive = small, poorly fitted or top-dose-only effect, or another doubt; inactive = no such curve, though single readings can be large; an effect the other way counts as inactive or inconclusive.

SMILES	uPA surface inh	Vif-APOBEC3F blk	BCR signal inh	Vif-APOBEC3G blk	MBNL1-CUG inh	TCR act
Cc1ccccc1C(=O)Nc1cccc(NC(=O)c2ccccc2[N+](=O)[O-])c1	4.5µM*	-1%	-14%	-4%	?	4%
COc1cc(Nc2c3c(nc4ccccc24)CCC3)cc(OC)c1OC	2%	-5%	20µM*	?	4%	-6%
Cn1cc(C(=O)N/N=C/C(Br)=C\c2ccccc2)ccc1=O	-6%	-25%	?	?	28%	3%
Cn1ncc2c(O/N=C(\N)c3ccc(C(F)(F)F)cc3)ncnc21	2.8µM*	6%	?	0%	-3%	3%
COC(=O)C1CCN(C(=O)c2cc(-c3ccc(Cl)s3)nc3ccccc23)CC1	1.8µM*	1%	?	3%	.	8%
Cc1cccc2cc3c(N)c(C(=O)N4CCc5ccccc54)sc3nc12	?	4.5µM*	?	?	.	1%[46.1 µM]
CC(C)OC(=O)c1sc2nc(-c3ccccc3)ccc2c1N	.	-15%	13%	-8%	26%	6%
O=C(C[n+]1csc2ccccc21)c1ccccc1	.	.	.	-1%	.	.
CCCCCCCNC1=CC(=O)CC(c2ccccc2)C1 (stereo not given)	8.9µM*	1%	-9%	-3%	-16%	-1%[46.1 µM]
CC1(C)CC(=O)c2c(O)cc(O)cc2O1	.	-1%	-5%	1%	9%	4%
Cc1ccc(NC(=O)c2ccc(C)cc2)cc1	2.8µM*	7%	-10%	-2%	.	3%
COc1ccc(Cl)cc1NC(=O)CN(C)C(=O)c1ccc(C)s1	1%	?	0%	-2%	.	3%
CCOC(=O)Nc1ccc2c3c(cccc13)-c1ccccc1-2	-9%	3.5µM*	.	?	.	-10%
c1ccc(-c2cn3ccccc3n2)cc1	-6%	-3%	.	0%	.	-3%
COc1cc(-c2noc(C)c2-c2ccc(N(C)C)nc2)cc(OC)c1OC	-73%	-5%	?	-41%	-11%	2%
COc1ccccc1CCC(=O)O	.	.	.	3%	.	.
CCCCCCc1cc2cc(-c3nnc(-c4ccccc4O)o3)c(=O)oc2cc1O	4%	?	-1%	3.2µM*	-4%	2%
NC(=S)N/N=C\c1ccccc1OCc1ccccc1	-12%	8%	?	-17%	12%	2%[46.1 µM]
Cc1nc(-c2ccc(NC(=O)c3ccccc3)cc2)cs1	2.2µM*	-13%	5%	-2%	-10%	11%
O=Cc1ccc(I)cc1	.	.	.	-2%	.	.
O=[N+]([O-])c1ccc(Oc2cccc3cccnc23)c([N+](=O)[O-])c1	-9%	?	?	10µM*	?	-1%
CN(c1ccc(/C=C/c2ccccc2)cc1)P1(=O)NCCCO1 (stereo not given)	.	.	.	1%	.	.
N#CCC(=O)N/N=C/c1ccc(N2N=C(c3ccccc3)CC2c2ccccc2)cc1 (stereo not given)	-5%	6.3µM*	5%	?	10%	1%
COC(=O)c1cc(=O)n(Cc2ccco2)c(=Nc2ccc(F)cc2)s1	?	10%	?	?	7%	-5%
O=C(c1ccccc1F)N1CCN(c2ccc([N+](=O)[O-])c3cccnc23)CC1	-5%	3%	-7%	-2%	?	-5%
SMILES	uPA surface inh	Vif-APOBEC3F blk	BCR signal inh	Vif-APOBEC3G blk	MBNL1-CUG inh	TCR act
OC(Cc1ccc2ccccc2n1)c1ccccc1 (stereo not given)	.	.	.	-2%	.	.
COc1ccc2cc(C(=O)C3CCCN(Cc4ccccn4)C3)ccc2c1 (stereo not given)	-5%	28µM*	-16%	-7%	19%	-5%
COc1ccc(-n2c(O)c(/C=N/NS(=O)(=O)c3ccc(C)c([N+](=O)[O-])c3)c3ccccc3c2=O)cc1OC	4%	13µM*	2%	3.5µM*	?	-8%
CCS(=O)(=O)Nc1cccc(C2=NN(S(C)(=O)=O)C(c3ccccc3)C2)c1 (stereo not given)	-1%	?	-11%	?	7%	0%
O=C(/C=C/c1ccccc1)CC(=O)c1ccccc1O	8.9µM*	-3%	14%	?	-5%	5%
Cc1nc2c3cc(F)ccc3n(Cc3ccccc3)c2s1	?	-28%	?	6.3µM*	.	2%[46.1 µM]
CN(C)c1cc[n+](CC(=O)c2ccc(-c3ccccc3)cc2)cc1	7.1µM*	-8%	-19%	2%	2%	-5%
O=C(OCCF)N1CCN(/[N+]([O-])=N/Oc2ccc([N+](=O)[O-])cc2[N+](=O)[O-])CC1	.	.	.	-3%	.	.
COC(=O)c1cc(=O)n(CCc2ccc(OC)c(OC)c2)c(=Nc2ccc(F)c(Cl)c2)s1	6.3µM*	?	-6%	?	10%	6%
O=C1c2cccc3c([N+](=O)[O-])ccc(c23)C(=O)N1O	?	5µM*	-1%	11µM*	?	5%
O=C(Oc1cccc2cccnc12)c1ccco1	-2%	-7%	23µM*	?	1%	-4%[46.1 µM]
Cc1nc(Nc2ncc(C(=O)Nc3c(C)cccc3Cl)s2)cc(N2CCN(CCO)CC2)n1	.	.	.	-17%	.	.
Oc1ccc(-c2cn3ccccc3n2)cc1	4µM*	0%	-1%	1%	.	1%
CCOC(=O)c1ccc(/C=C2/C=C(c3ccccc3)N(c3ccc(Cl)c(C(=O)O)c3)C2=O)cc1	-10%	13µM*	0%	?	14%[11.5 µM]	-2%[46.1 µM]
Cc1ccccc1Cn1cc(NC(=O)c2cc3nc(-c4ccco4)cc(C(F)(F)F)n3n2)cn1	4%	0%	7%	-6%	6%	4%
Cc1ccc2oc(-c3cc(NC(=O)c4cccs4)cc(C)c3O)nc2c1	.	1%	.	-1%	.	.
N#Cc1ccc(C(=O)NC(=S)N2CCOCC2)cc1	-7%	?	0%	4%	.	.
CNCc1nc(-c2ccc[nH]2)c2cc(Cl)ccc2n1	.	.	.	5%	.	.
Cc1cccc(Nc2c3c(nc4ccccc24)CCC3)c1	-4%	5%	1%	0%	.	-5%
CCc1cc2c(N=Nc3c(O)[nH]c4ccccc34)ncnc2s1	-6%	?	-3%	-24%	.	-4%[46.1 µM]
COc1ccc(C(=O)N/N=C/c2cc(Br)ccc2O)cc1OC	-9%	11µM*	?	-30%	0%	-4%
CC1(S(=O)(=O)O)CC(=O)c2ccccc2C1=O (stereo not given)	7.9µM*	?	?	?	4%	-11%
